From the supplement of paper PMC11732987, “Enantioselective OTUD7B fragment discovery through chemoproteomics screening and high-throughput optimisation” (Communications Chemistry, 2025)

How the values were obtained:
Assay in all cases: log2 ratio of Biotin-Ahx-Ub-VS probe labelling (fragment/DMSO); higher = less target engagement (more negative = stronger competition), active = hit call of the paper (q ≤ 0.05, log2 ratio ≤ -1)
Conditions in all cases: compound concentration: 200 uM; treatment time: 3 h
USP34 = USP34 (UniProt Q70CQ2)
USP34, sequence (Q70CQ2 whole entry, the tested form may be a part): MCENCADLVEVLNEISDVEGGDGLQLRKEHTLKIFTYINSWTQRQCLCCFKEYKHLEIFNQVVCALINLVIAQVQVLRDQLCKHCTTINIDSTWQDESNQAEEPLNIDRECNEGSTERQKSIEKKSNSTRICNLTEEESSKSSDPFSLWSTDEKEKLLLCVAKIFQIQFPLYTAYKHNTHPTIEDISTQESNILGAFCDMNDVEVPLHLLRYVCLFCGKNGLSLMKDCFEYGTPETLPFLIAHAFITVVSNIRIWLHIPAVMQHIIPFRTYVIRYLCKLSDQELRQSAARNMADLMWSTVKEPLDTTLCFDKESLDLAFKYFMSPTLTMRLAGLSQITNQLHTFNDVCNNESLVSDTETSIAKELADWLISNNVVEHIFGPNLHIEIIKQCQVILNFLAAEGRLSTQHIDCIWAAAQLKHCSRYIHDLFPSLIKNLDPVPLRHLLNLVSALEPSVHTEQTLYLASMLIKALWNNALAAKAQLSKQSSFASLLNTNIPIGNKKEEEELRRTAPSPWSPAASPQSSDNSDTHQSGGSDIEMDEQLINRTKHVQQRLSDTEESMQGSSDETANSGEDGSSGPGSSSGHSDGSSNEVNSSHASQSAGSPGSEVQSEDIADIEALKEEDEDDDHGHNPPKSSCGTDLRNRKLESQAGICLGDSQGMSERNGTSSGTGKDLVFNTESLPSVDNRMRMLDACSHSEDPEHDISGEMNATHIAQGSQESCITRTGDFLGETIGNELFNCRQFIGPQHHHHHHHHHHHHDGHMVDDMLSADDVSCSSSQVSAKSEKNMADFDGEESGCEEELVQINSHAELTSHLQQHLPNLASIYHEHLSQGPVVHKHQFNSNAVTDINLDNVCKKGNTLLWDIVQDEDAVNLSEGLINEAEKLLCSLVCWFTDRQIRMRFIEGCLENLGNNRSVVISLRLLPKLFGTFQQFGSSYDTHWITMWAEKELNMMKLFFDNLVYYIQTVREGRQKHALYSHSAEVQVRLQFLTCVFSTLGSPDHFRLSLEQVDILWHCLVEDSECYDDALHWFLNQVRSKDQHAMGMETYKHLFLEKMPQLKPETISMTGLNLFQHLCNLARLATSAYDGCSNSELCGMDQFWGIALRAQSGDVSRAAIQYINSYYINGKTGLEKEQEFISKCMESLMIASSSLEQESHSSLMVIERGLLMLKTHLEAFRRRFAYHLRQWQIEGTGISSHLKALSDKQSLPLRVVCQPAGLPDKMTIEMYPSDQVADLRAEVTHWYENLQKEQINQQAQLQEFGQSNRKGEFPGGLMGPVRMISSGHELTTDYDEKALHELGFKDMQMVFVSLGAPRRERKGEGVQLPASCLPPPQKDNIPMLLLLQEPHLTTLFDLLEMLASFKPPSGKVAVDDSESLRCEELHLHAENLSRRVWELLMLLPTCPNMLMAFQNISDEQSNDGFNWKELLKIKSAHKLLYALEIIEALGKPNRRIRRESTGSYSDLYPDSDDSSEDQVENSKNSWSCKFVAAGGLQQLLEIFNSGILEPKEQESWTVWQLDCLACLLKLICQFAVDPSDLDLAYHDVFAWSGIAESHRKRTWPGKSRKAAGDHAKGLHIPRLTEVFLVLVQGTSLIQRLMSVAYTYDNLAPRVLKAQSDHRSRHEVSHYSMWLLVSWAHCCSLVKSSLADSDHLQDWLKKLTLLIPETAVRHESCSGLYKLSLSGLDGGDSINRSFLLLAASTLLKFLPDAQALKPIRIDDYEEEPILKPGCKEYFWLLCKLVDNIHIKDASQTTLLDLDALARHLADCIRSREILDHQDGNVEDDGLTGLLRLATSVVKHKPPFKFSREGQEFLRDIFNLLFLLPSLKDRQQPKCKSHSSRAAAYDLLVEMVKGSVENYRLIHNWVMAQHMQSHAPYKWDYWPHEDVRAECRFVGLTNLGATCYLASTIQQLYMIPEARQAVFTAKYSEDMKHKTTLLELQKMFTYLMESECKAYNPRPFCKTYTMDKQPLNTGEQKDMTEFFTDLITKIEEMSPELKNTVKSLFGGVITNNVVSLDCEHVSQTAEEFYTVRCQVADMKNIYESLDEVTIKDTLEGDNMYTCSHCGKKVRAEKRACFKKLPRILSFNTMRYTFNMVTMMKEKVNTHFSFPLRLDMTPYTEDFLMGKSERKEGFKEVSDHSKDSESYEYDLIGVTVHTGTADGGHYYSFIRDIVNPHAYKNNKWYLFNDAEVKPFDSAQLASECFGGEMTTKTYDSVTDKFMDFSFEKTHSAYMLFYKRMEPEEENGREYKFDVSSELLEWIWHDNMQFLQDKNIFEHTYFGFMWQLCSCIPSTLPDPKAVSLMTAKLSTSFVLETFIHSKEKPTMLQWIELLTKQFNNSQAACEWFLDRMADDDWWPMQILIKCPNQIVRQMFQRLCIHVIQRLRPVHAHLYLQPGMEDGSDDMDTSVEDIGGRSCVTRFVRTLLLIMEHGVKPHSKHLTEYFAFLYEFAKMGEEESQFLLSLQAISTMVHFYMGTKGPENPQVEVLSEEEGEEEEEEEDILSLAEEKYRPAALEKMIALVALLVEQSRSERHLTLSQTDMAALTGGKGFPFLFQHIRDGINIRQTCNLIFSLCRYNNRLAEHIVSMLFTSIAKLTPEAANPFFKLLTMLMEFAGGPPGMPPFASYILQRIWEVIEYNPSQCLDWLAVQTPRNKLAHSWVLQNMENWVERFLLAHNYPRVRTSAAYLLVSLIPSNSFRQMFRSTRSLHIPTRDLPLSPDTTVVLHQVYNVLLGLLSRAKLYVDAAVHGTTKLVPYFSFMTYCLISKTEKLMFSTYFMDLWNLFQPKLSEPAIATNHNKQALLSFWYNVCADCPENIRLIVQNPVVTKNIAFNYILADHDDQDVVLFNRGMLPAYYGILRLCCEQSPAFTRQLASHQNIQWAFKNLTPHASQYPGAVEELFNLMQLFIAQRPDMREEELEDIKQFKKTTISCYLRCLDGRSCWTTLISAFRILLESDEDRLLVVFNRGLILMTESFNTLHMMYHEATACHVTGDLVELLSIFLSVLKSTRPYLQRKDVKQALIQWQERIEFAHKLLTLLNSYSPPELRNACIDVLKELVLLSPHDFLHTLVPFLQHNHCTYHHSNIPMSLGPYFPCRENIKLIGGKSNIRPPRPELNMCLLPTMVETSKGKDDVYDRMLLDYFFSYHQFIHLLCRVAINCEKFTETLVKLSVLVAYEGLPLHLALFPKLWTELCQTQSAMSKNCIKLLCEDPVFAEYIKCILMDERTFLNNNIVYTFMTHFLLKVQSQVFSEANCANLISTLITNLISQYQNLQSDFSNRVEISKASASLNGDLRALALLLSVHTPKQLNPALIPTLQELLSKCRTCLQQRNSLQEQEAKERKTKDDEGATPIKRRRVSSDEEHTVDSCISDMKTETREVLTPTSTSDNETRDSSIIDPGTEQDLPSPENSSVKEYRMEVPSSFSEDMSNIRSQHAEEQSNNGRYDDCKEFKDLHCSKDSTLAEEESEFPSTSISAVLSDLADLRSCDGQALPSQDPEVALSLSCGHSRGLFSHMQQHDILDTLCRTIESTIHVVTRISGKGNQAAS
Outline: (§1)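 Labelled DUBs were enriched with NeutrAvidin, digested with LysC and trypsin, and run by diaPASEF LC-MS/MS. The labelling used Biotin-Ahx-Ub-VS at 0.5 µM final for 1 h on HEK293T lysate (495 µg per sample) previously treated in triplicate with fragment at 200 µM or vehicle for 3 h. Values are average log2 fragment/vehicle ratios by unpaired t-test on global-median-normalised Spectronaut quantities of proteins with ≥2 unique peptides.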

USP36 = target: T1, USP36 (UniProt Q9P275)
T1 sequence (whole entry): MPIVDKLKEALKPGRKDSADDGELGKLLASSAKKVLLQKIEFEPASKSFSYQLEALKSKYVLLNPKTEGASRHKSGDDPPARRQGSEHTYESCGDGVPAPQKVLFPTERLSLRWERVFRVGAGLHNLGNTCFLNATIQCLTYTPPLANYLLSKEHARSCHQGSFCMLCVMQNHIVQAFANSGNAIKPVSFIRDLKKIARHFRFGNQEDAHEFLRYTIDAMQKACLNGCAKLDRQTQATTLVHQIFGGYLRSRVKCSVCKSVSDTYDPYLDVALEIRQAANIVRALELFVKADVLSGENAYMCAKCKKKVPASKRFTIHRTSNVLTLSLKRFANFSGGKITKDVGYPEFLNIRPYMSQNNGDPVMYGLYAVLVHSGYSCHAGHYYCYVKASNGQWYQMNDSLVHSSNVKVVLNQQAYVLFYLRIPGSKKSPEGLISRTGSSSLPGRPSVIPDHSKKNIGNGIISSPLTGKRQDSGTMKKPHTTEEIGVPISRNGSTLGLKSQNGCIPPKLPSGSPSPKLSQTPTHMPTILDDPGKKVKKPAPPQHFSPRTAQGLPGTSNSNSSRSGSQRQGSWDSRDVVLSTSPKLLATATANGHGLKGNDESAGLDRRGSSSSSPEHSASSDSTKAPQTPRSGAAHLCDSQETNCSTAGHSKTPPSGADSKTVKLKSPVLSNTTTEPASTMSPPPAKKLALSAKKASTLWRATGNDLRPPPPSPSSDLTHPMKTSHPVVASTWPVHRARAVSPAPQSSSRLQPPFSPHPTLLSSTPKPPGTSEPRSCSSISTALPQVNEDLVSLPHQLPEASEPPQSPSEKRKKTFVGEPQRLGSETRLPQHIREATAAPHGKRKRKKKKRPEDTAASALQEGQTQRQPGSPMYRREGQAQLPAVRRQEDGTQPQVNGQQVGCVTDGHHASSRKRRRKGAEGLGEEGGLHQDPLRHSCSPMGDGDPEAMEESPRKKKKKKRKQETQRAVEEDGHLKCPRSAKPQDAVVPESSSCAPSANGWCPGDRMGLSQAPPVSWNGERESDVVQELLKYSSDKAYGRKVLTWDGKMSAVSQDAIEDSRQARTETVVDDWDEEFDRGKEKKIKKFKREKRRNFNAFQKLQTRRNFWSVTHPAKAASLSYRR
Outline: as §1

USP38 = target: T2, USP38 (UniProt Q8NB14)
T2 sequence (whole entry): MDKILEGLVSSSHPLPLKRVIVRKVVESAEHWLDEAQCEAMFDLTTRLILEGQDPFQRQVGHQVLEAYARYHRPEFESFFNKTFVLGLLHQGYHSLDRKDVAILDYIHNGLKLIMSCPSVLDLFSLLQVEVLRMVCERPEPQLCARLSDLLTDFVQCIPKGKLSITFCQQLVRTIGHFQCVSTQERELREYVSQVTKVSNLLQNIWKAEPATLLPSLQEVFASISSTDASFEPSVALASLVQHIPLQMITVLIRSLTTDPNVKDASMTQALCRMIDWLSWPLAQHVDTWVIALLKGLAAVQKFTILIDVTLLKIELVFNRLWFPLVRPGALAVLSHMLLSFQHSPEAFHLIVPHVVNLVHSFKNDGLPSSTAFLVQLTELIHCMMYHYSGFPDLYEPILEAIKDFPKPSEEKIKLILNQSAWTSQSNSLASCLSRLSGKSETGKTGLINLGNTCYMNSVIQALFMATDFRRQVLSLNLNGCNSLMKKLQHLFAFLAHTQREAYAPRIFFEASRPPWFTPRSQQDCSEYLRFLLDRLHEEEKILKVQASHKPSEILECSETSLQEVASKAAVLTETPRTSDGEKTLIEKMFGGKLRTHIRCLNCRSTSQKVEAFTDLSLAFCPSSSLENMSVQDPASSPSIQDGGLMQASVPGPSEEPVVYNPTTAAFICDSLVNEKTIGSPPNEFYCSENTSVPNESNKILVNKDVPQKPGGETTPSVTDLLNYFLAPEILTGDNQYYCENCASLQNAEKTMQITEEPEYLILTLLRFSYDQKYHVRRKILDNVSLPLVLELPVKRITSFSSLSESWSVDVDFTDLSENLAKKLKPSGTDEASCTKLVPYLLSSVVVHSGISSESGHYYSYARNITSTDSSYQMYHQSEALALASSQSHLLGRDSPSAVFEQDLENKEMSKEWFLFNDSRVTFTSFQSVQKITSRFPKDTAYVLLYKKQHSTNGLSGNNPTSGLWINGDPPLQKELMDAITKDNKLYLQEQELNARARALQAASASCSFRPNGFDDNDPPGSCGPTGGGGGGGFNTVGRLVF
Outline: as §1

USP39 = target: T3, USP39 (UniProt Q53GS9)
T3 sequence (whole entry): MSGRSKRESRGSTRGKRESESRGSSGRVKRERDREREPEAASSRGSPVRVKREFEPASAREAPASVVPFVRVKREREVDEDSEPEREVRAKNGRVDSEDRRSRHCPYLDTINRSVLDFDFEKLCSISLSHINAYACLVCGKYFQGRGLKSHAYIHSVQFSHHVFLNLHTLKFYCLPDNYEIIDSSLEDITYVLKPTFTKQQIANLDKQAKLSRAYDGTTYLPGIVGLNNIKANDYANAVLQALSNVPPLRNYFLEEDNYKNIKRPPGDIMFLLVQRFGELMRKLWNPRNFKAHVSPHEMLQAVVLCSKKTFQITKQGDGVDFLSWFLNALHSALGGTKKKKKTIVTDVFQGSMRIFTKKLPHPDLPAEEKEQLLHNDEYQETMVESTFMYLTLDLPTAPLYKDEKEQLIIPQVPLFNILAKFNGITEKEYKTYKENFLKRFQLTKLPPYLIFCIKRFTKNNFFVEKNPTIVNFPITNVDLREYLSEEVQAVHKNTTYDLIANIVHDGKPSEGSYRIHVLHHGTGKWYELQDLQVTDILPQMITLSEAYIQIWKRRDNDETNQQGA
Outline: as §1

USP4 = target: T4, USP4 (UniProt Q13107)
T4 sequence (whole entry): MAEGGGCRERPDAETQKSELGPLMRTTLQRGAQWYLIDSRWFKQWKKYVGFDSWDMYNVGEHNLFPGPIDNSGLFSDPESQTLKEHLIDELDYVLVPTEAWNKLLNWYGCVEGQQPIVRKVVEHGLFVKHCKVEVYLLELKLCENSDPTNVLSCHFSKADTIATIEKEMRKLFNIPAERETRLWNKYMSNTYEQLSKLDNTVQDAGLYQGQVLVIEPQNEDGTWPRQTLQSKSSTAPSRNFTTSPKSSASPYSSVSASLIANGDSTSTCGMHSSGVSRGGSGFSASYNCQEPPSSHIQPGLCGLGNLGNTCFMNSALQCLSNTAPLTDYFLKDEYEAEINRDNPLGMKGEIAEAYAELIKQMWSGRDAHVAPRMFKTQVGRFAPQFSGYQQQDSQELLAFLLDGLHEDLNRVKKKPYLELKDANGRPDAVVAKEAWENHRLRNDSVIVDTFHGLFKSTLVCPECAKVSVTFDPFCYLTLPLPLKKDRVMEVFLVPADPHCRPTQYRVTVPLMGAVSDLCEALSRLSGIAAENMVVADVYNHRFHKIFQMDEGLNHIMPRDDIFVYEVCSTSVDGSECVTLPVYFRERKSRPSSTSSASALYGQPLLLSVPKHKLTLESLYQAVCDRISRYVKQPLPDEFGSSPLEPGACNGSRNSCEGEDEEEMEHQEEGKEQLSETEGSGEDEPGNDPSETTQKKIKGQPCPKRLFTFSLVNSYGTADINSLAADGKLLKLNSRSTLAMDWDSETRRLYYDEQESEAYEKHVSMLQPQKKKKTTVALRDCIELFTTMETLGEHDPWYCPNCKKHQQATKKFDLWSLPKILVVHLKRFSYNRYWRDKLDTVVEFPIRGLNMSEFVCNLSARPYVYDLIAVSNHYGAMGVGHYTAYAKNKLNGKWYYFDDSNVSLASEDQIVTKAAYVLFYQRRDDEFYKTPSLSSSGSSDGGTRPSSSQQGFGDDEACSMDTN
Outline: as §1

Measured: log2 ratio of Biotin-Ahx-Ub-VS probe labelling

NC(=O)C1CCCCN1C(=O)CCl (stereo not given)
inactive: USP34 -0.0479 | USP36 -0.322 | USP38 0.0849 | USP39 0.0987 | USP4 -0.0651
